ChEMBL document CHEMBL4513146, “CO-ADD screening of Karazin Kharkiv National University (Ukraine) compounds”
Results with a measured potency or affinity are listed apart.

test system: Cryptococcus neoformans; settings: Concentration 32 ug.mL-1; ASSAY_TEST Inhibition of Fungal Growth; detection method Resazurin; Absorption (OD600-OD570); plate type 384well; NBS; CORNING #3640

Question: With `Cc1ccc(-c2cc3c4nn(CC(=O)Nc5ccccc5F)c(=O)n4ccn3n2)cc1C` as the compound, how does the Inhibition read?
Answer: Its Inhibition is -15.58%.

Question: For `Cc1cc2nn(CC(=O)Nc3cccc(C)c3C)c(=O)n2c(Nc2ccc(C)c(F)c2)n1`, which Inhibition is on record?
Answer: The Inhibition was -5.98%.

Question: `Cc1cc2nn(CC(=O)N3CCCc4ccccc43)c(=O)n2c(Nc2ccc(F)cc2)n1` was tested. Which Inhibition did it give?
Answer: Its Inhibition is -3.85%.

Question: `CSc1ccc(CNC(=O)Cn2nc3c(N4CC(C)CC(C)C4)nccn3c2=O)cc1` (stereo unspecified) was tested. Which Inhibition did it give?
Answer: Its Inhibition is -5.38%.

Question: With `CCOc1ccc(NC(=O)Cn2nc3c(N4CCCC(C)C4)nccn3c2=O)cc1` (stereo unspecified) as the compound, how does the Inhibition read?
Answer: The Inhibition was -15.46%.

Question: How did the Inhibition turn out when `Cc1cc(C)cc(N(Cc2ccccc2F)S(=O)(=O)c2cccn3c(C)nnc23)c1` was run?
Answer: The Inhibition was -4.5%.

Question: For `O=C(CSc1nnc2c(=O)n(-c3ccccc3)ccn12)Nc1cc(F)ccc1F`, which Inhibition is on record?
Answer: Its Inhibition is -15%.

Question: `COc1cccc(-c2nc(CSc3nc4ccccc4n4c(C)nnc34)c(C)o2)c1OC` was tested. Which Inhibition did it give?
Answer: The Inhibition was -19.84%.

Question: With `O=C(NCc1ccccc1)c1ccc2nn(CC(=O)N3CCN(c4ccc(F)cc4)CC3)c(=O)n2c1` as the compound, how does the Inhibition read?
Answer: Its Inhibition is -7.39%.

Question: Which Inhibition does the source give for `CN(C)C(=O)CSc1nnc2c(=O)n(-c3ccc(F)cc3)ccn12` here?
Answer: Its Inhibition is -5.4%.

Question: How did the Inhibition turn out when `CCOc1ccc(NC(=O)Cn2nc3c(Sc4cccc(F)c4)nccn3c2=O)cc1` was run?
Answer: The Inhibition was -4.31%.

Question: With `Cc1cccc(N(Cc2ccccc2)S(=O)(=O)c2cccn3c(C)nnc23)c1` as the compound, how does the Inhibition read?
Answer: Its Inhibition is -3.61%.

Question: `Cc1ccc(Nc2cc(C)n3c(=O)n(Cc4cc(=O)n5ccccc5n4)nc3n2)cc1F` was tested. Which Inhibition did it give?
Answer: The Inhibition was -5.54%.

Question: For `Cc1ccc(NC(=O)Cn2nc3ccc(SC(C)(C)C)nn3c2=O)c(C)c1`, which Inhibition is on record?
Answer: Its Inhibition is -21.84%.

Question: `Cc1ccc(Sc2nccn3c(=O)n(CC(=O)N4CCN(c5ccccc5)CC4)nc23)c(C)c1` was tested. Which Inhibition did it give?
Answer: The Inhibition was -7.85%.

Question: With `O=C(Cn1nc2c(Sc3ccccc3)nccn2c1=O)Nc1cc(F)ccc1F` as the compound, how does the Inhibition read?
Answer: Its Inhibition is -12.37%.

Question: `COc1ccc(C(=O)CSc2nnc3c(=O)n(-c4ccc(F)c(F)c4)ccn23)cc1` was tested. Which Inhibition did it give?
Answer: Its Inhibition is -11.53%.

Question: With `Cc1cc(C)c(NC(=O)Cn2nc3c(Sc4ccccc4)nccn3c2=O)c(C)c1` as the compound, how does the Inhibition read?
Answer: The Inhibition was -6.18%.

Question: For `CSc1cccc(NC(=O)Cn2nc3ccc(-c4ccccc4)nn3c2=O)c1`, which Inhibition is on record?
Answer: The Inhibition was -8.45%.

Question: With `Cc1ccc(F)cc1NC(=O)CSc1nc2ccccc2n2c(C(C)C)nnc12` as the compound, how does the Inhibition read?
Answer: Its Inhibition is -18.14%.

Question: How did the Inhibition turn out when `Cc1ccc(NC(=O)CSc2nc3ccccc3n3cnnc23)c(C)c1` was run?
Answer: The Inhibition was -16.93%.

Question: How did the Inhibition turn out when `Cc1ccc(-c2cc3c4nn(CC(=O)Nc5ccc(Cl)cc5)c(=O)n4ccn3n2)cc1C` was run?
Answer: The Inhibition was -17.93%.

Question: `Cc1nnc2c(SCC(=O)Nc3cccc(Br)c3)nc3ccccc3n12` was tested. Which Inhibition did it give?
Answer: Its Inhibition is -3.71%.

Question: With `COc1ccc(-n2ccn3c(=O)n(Cc4ccccc4Cl)nc3c2=O)cc1Cl` as the compound, how does the Inhibition read?
Answer: Its Inhibition is 0.74%.

Question: Which Inhibition does the source give for `COc1cc(NC(=O)C(C)Sc2nnc3c(=O)n(-c4cccc(OC)c4)ccn23)cc(OC)c1` (stereo unspecified) here?
Answer: The Inhibition was -10.32%.

Question: `COc1ccc(NC(=O)C(C)Sc2nnc3c(=O)n(-c4ccccc4)ccn23)cc1` (stereo unspecified) was tested. Which Inhibition did it give?
Answer: Its Inhibition is -7.55%.
